Assay [1] deals with Methanococcus maripaludis chaperonin (MmCpn) (UniProt Q6LX38). In words: High-Throughput Screening for Modulators of Cytosolic Chaperonin Activity: MmCpn Primary Screen (AID 488978).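 Further: 50 nM MmCpn enzyme hydrolysing 30 µM ATP at 37 °C; 0% is about no effect.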 In short, it runs like this: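 MmCpn (50 nM final) was preincubated with compound 5 min at RT, then 30 uM ATP (final) was added and the reaction ran 10 min at 37C. ADP produced was detected by Transcreener HTRF (ex 320 nm; em 590/665 nm).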
Chain of Methanococcus maripaludis chaperonin (MmCpn) (Q6LX38 1-543): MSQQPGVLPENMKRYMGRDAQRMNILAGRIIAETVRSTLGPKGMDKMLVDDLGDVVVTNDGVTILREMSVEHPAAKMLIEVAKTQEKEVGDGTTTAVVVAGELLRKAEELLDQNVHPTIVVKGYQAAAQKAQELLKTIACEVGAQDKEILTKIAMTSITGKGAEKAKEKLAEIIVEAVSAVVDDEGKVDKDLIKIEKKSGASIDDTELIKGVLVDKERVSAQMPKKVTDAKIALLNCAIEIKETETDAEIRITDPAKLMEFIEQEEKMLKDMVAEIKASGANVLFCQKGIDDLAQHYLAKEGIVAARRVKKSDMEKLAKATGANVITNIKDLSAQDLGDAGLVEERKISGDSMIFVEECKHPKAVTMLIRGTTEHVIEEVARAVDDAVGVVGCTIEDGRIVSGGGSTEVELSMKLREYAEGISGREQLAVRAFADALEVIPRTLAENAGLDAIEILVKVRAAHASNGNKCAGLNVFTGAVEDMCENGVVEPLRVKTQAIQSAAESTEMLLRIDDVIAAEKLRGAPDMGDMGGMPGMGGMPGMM

The target of assay [2] is Thyrotropin receptor (Homo sapiens) (UniProt P16473). In words: qHTS Assay for Antagonists of the Thyroid Stimulating Hormone Receptor (AID 488980). Further: series mostly up to about 58 µM; 0% is about no effect. In short, it runs like this:
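HEK293 cells transfected with human TSHR, suspended in HEPES-buffered HBSS with 70 uM RO 20-1724, were treated with compounds plus TSH at EC80 (4 nM final). cAMP was measured by competitive HTRF (cryptate anti-cAMP antibody, cAMP-d2 acceptor).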

The target in assay [3] is D(1A) dopamine receptor (Homo sapiens) (UniProt P21728). Put plainly: HTS Assay for Allosteric Agonists of the Human D1 Dopamine Receptor: Primary Screen for Potentiators (AID 488982). Further: 0% is about no effect. In short, it runs like this: (§1)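 Calcium flux in an inducible, force-coupled HEK293 Trex D1 line (overnight at 30 C): agonist mode is the 180 s kinetic read after compound; potentiator mode is the following 180 s read after dopamine at EC20.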
Chain of D(1A) dopamine receptor (Homo sapiens) (P21728 whole entry, looked up): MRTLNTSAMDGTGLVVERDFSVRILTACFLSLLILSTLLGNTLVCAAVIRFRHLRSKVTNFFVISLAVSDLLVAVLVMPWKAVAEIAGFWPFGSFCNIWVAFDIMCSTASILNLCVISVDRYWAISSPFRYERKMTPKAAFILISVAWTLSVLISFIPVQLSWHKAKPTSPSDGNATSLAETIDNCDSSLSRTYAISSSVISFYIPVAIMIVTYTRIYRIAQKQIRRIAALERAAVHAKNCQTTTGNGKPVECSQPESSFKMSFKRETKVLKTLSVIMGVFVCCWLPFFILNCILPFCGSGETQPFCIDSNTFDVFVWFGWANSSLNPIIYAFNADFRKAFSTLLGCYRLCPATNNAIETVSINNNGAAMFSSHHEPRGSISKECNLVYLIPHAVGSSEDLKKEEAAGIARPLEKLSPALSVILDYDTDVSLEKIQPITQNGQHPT

Assay [4] can be described thus: Validation screen for small molecules that induce genotoxicity in human embryonic kidney (HEK293T) cells expressing luciferase-tagged ELG1 (AID 493106). Further: 0% is about no effect. In short, it runs like this: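 ELG1-luciferase reporter readout (ONE-Glo, 30 min, room temperature) after 16 hr compound treatment at 37 °C of HEK293T cells at 2,000 per well. Rising luminescence flags genotoxic stress.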

In assay [5] the target is Thyrotropin-releasing hormone receptor (Homo sapiens) (UniProt P34981). In words: qHTS for Small Molecule Agonists and Allosteric Enhancers of Human TRH Receptor: Validation Screen for Agonists (AID 493127;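 active means calcium activation more than 3 SD above the typical response in the agonist read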;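 further: intracellular calcium rise by fluo-8 fluorescence before TRH EC20 addition; 0% is about no effect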). Particulars: TRH receptor agonist cell assay; at 2 µM; stronger effect = higher value. In short, it runs like this: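 Compound-evoked intracellular calcium release in fluo-8-loaded TRHR cells, read kinetically on FDSS (Ex 480/Em 530, 1 s/cycle) after 23 nL pintool transfer. Agonist phase preceded 10 nM TRH EC20 addition.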
On the technique in general: qHTS replaces the single test concentration by a dilution series.

Assay [6] in a line: Nrf2 qHTS screen for inhibitors: Validation (AID 493153; active means well fitted inhibition curve with a large enough effect in the main read-out, with a control signal flat, not every such curve was filed as active). Particulars: Potency: luciferase luminescence; viability change: measured here: cytotoxicity max response. In short, it runs like this:
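Concentration-response on A549 ARE_Fluc reporter cells exposed 18-24 h at 37 C, 5% CO2. Cytotoxicity read first by CellTiter-Fluor fluorescence (Ex 405/Em 525), then Nrf2 inhibition by BugLite luminescence after 15 min.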

Assay [7] in a line: qHTS for Inhibitors of Cell Surface uPA Generation: Validation Assay (AID 493164).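 Further: RAW 264.7 macrophage cells exposed to compound for 18 h; 0% is about no effect.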 In short, it runs like this:
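ATP-Lite luminescence read-out: ATP remains high when uPA activity-dependent LF translocation into the cytoplasm is blocked. RAW 264.7 cells, 18 h compound exposure at 37 C; 7-point titration, 2.45 nM to 38.3 uM final.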

Assay [8] has as its target Galactokinase (Homo sapiens) (UniProt P51570). In words: qHTS Validation Assay for Inhibitors of Human Galactokinase (GALK) (AID 493189). Further: 0% is about no effect. In short, it runs like this: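 GALK (5 nM) with 35 uM ATP and 100 uM galactose in HEPES pH8.0, MgCl2, NaCl, DTT, BSA; 1 h at room temperature. Residual ATP read by Kinase-Glo Plus luminescence after 10 min.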
Assay [9] can be described thus: Validation screen for small molecules that induce DNA re-replication in SW480 colon adenocarcinoma cells (AID 504364). Further: 0% is about no effect. In short, it runs like this: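 Image-based DNA content read-out: Hoechst stain 40 min, total nuclear fluorescence intensity (ex 405 nm, em 500-530 nm) after 48 h compound exposure of 250 SW480 cells/well at 37 C, 5% CO2, versus DMSO vehicle.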
Assay [10] addresses Peptidyl-prolyl cis-trans isomerase NIMA-interacting 1 (Homo sapiens) (UniProt Q13526). Put plainly: qHTS Validation Assay to Find Inhibitors of Pin1 (AID 504536; active means well fitted inhibition curve with a large enough effect in the polarisation, with a control signal flat, not every such curve was filed as active; the % refers to the polarisation;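 further: 0% = full Pin1 enzyme wells and -100% = no-enzyme wells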). In short, it runs like this:
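Fluorescence polarization competition: compounds (titration) displace HiFluor-488-labeled Pin1-1b peptide from Pin1 (0.3 uM final) in pH 7.5 HEPES buffer with DTT, 10 min at room temperature; %Activity normalized to no-enzyme wells, curves fitted.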

In assay [11] the target is Phosphoglycerate kinase, glycosomal (Trypanosoma brucei brucei) (UniProt P07378). Put plainly: qHTS Validation Assay to Find Inhibitors of Phosphoglycerate Kinase (AID 504547).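 Further: control wells lack PGK and mark full inhibition.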 In short, it runs like this: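 Luminescence end-point (Kinase-Glo Plus, 10 min) after a 60 min room-temperature coupled reaction. GAPDH at 100nM final supplies 1,3-BPG to PGK. Buffer: 100mM TEA pH 7.6, 5mM MgCl2, 0.01% Tween-20. Wells lacking PGK served as controls.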
Chain of Phosphoglycerate kinase, glycosomal (Trypanosoma brucei brucei) (P07378 whole entry, looked up): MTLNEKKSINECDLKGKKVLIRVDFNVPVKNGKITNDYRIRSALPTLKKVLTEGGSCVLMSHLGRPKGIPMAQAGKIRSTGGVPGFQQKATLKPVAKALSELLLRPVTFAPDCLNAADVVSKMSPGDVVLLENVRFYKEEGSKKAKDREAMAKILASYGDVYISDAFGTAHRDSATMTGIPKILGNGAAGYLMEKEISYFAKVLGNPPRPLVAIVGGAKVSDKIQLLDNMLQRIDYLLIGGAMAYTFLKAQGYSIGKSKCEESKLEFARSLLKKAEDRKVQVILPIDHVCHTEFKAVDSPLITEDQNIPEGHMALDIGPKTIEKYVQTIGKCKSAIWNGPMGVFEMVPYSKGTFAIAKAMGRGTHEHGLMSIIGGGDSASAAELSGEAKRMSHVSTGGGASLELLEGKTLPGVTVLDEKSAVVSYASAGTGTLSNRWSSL

Assay [12] addresses phosphoglycerate mutase (Leishmania major) (UniProt Q4Q090). In words: qHTS Validation Assay to Find Inhibitors of Phosphoglycerate Mutase (AID 504548).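 Further: end-point luminescence from Kinase-GloPlus after the PGAM reaction; series mostly up to about 58 µM; on the % scale 0 is the no-effect control and ±100 the full control effect.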 The conditions noted are these: Potency: inhibition qHTS. In short, it runs like this: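 Inhibition of L. major PGAM was assessed by Kinase-GloPlus luminescence following a 45-minute room-temperature reaction with enzyme at 1.25nM final.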

Assay [13] has as its target Ubiquitin carboxyl-terminal hydrolase 1 (Homo sapiens) (UniProt O94782). In words: Inhibitors of USP1/UAF1: Pilot qHTS (AID 504865).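 Further: rhodamine fluorescence freed from ubiquitin-rhodamine substrate followed over time; top concentration of the series differs between compounds; on the % scale 0 is the no-effect control and ±100 the full control effect; nearly all actives have a fitted effect of over 35% in size.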 In short, it runs like this: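 USP1/UAF1 complex (1nM) preincubated with compound 15 min at room temperature, then Ub-Rho substrate (150nM final) added. Fluorescence read kinetically at 480/540 nm, 6 reads every 60 seconds. Buffer: 50mM HEPES pH 7.8, 0.5mM EDTA, 0.1 mg/ml BSA, 1mM TCEP, 0.01% Tween-20.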

The nature of assay [14]: qHTS for Inhibitors of ATXN expression: Validation of Cytotoxic Assay (AID 588349). Further: potency means the concentration at half of the fitted maximal effect. In short, it runs like this: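 Cytotoxicity counter-screen: ATP-based luminescent viability (CellTiter Glo) after 72 hr exposure of HEK293 cells to a compound titration at 37 degrees C.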
The target in assay [15] is D(1A) dopamine receptor (Homo sapiens) (UniProt P21728). Put plainly: HTS Assay for Allosteric Agonists of the Human D1 Dopamine Receptor: Primary Screen for Agonists (AID 488981). Further: 0% is about no effect. In short, it runs like this:
as §1

The target is the same in assay [16]. Put plainly: HTS Assay for Allosteric Agonists of the Human D1 Dopamine Receptor: Primary Screen for Antagonists (AID 488983).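 Further: calcium flux response to an EC80 dopamine challenge measured with no-wash dye; on the % scale 0 is the no-effect control and ±100 the full control effect; nearly all actives have a fitted effect of over 65% in size.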 In short, it runs like this:
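Calcium-flux read-out in inducible HEK293 T-REx cells expressing D1, dye-loaded 30–90 min at room temperature. Kinetic reads: 180 s after compound (agonist phase), then 180 s after an EC80 dopamine challenge.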

The target in assay [17] is ATPase family AAA domain-containing protein 5 (Homo sapiens) (UniProt Q96QE3). In words: Validation screen for small molecules that inhibit ELG1-dependent DNA repair in human embryonic kidney (HEK293T) cells expressing luciferase-tagged ELG1 (AID 493107). Further: nearly all actives have a fitted effect of over 70% in size. Further: potency means the concentration at half of the fitted maximal effect. In short, it runs like this: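 Luciferase read-out, ONE-Glo, 30 min at room temperature, follows 16 h co-exposure at 37 C of compound and the DNA-damaging agent 5-fluorouridine. Cells: HEK293T with ELG1-luciferase fusion, 2,000 per well, DMSO as vehicle.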
Chain of ATPase family AAA domain-containing protein 5 (Homo sapiens) (Q96QE3 whole entry, looked up, the tested form may be a part): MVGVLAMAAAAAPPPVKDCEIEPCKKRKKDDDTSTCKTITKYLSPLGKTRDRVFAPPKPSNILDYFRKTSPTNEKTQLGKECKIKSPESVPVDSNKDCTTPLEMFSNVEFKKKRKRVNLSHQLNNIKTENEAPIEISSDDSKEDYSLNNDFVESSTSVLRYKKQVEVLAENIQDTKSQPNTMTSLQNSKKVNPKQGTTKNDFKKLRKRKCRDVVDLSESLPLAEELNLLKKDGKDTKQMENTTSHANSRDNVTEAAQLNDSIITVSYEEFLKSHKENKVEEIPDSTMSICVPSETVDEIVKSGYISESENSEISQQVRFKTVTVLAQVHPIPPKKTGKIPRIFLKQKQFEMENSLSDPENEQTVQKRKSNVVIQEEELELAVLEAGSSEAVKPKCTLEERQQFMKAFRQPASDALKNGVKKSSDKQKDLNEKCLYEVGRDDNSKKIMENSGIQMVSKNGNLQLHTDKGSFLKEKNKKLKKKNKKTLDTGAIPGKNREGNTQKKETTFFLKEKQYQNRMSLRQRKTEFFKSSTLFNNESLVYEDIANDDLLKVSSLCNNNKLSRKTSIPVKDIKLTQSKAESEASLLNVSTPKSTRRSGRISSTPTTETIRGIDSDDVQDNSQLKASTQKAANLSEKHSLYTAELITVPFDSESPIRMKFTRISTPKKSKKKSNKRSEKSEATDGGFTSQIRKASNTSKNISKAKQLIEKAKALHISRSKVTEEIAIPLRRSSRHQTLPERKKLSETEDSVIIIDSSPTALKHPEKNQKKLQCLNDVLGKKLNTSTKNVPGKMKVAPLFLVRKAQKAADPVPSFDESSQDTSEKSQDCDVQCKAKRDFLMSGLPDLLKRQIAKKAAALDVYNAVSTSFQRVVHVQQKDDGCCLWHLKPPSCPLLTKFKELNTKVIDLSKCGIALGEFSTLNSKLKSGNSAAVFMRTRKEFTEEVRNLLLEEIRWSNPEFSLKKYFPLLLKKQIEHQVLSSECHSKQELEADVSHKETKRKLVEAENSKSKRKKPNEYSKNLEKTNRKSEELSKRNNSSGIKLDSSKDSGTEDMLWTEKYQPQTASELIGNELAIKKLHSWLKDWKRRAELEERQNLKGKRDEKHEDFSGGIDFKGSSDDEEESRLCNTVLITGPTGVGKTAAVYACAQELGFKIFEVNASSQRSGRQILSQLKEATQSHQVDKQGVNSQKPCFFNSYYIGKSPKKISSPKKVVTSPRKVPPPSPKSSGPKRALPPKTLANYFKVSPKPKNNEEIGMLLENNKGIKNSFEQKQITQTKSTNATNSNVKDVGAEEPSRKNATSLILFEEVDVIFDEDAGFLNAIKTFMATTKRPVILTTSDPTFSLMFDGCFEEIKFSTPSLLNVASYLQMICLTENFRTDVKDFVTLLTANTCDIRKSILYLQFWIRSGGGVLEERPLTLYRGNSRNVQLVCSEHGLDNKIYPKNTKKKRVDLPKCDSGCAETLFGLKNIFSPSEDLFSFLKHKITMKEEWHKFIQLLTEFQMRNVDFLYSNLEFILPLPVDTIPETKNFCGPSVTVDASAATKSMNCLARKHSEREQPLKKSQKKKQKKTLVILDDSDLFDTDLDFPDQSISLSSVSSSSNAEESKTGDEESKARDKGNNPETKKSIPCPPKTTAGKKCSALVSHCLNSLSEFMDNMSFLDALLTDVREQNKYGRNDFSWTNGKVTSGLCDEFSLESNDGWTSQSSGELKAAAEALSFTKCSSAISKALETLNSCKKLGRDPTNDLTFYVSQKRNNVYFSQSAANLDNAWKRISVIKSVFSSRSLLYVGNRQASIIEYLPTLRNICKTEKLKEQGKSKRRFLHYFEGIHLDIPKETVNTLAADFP

Each structure is given as a SMILES string. Results filed as inconclusive are left out. Active and inactive are the calls of the source. Unless noted, the call rests on the fitted dose curve; in most records, active means well fitted curve in the direction sought with a large enough effect; inconclusive means small, poorly fitted or top-dose-only effect, or another doubt; inactive means no such curve, though single readings can be large; an effect the other way counts as inactive or inconclusive.

Chain of Peptidyl-prolyl cis-trans isomerase NIMA-interacting 1 (Homo sapiens) (Q13526 whole entry, looked up): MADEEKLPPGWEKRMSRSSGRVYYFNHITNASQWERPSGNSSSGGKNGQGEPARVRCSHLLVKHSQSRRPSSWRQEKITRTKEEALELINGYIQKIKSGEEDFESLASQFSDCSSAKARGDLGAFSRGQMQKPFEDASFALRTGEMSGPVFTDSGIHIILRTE
Chain of phosphoglycerate mutase (Leishmania major) (Q4Q090 1-553): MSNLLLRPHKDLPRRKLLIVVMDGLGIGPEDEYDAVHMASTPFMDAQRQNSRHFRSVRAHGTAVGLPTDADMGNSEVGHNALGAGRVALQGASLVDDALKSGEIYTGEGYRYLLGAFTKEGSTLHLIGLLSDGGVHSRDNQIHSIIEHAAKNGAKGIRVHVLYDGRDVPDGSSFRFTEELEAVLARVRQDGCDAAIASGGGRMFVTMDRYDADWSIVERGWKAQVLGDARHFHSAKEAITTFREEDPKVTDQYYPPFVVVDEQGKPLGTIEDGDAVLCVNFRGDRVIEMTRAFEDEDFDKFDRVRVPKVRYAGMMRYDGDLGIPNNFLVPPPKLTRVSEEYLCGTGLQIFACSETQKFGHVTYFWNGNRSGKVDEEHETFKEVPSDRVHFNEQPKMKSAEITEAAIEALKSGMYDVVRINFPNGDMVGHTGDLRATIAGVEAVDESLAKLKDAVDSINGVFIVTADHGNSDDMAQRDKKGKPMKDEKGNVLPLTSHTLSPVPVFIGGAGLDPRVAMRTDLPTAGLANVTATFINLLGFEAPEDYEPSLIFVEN
Chain of Ubiquitin carboxyl-terminal hydrolase 1 (Homo sapiens) (O94782 whole entry, looked up): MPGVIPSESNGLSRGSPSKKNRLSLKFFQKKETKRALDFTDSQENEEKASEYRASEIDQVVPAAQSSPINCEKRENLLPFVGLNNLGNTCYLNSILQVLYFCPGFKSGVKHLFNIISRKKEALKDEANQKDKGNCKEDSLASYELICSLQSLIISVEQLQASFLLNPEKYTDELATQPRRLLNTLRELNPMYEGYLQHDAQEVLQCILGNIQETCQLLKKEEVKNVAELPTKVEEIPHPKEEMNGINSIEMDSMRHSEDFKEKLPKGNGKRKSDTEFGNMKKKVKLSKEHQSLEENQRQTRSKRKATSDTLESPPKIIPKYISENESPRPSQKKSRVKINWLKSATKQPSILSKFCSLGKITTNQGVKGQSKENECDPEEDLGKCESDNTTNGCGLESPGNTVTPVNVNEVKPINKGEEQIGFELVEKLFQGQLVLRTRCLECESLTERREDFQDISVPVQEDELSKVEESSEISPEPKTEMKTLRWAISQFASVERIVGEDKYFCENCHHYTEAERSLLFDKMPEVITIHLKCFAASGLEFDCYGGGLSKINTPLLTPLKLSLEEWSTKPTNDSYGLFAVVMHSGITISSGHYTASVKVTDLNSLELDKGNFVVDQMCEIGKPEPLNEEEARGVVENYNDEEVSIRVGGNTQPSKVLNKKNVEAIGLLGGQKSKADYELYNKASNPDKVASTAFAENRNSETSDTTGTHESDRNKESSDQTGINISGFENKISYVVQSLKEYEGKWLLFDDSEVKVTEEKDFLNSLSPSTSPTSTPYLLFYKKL

With `NC[C@@H]1O[C@H](C23CC4CC(CC(C4)C2)C3)Cc2c1ccc(O)c2O`, the result in [1], in assay [2] and in assay [7] was inactive. The Potency result in assay [3], in [4], in assay [6], in assay [8], in assay [9] and in assay [10] was “inactive” each time. For the same compound, the Potency entry in assay [11], in [12] and in assay [13] was “inactive” each time. Further, the activation in assay [5] was 8.12% (inactive). In addition, in assay [6], the viability change amounted to 3.16%. For the same compound, the Potency in [14] was 31.6 µM (active).

Turning to `O=[N+]([O-])c1ccc(CSc2ncnc3c2ncn3[C@@H]2O[C@H](CO)[C@@H](O)[C@H]2O)cc1`, the compound was called inactive in assay [1] and in assay [7]. Also, the Potency result in [15], in assay [3], in assay [16], in [4], in assay [10] and in assay [11] was “inactive” in each case. Further, the Potency entry in [12], in [13] and in assay [14] was “inactive” throughout. For the same compound, in [17], the Potency is 0.0206 µM (active).

With `C=C[C@H]1CN2CC[C@@H]1C[C@@H]2[C@@H](O)c1ccnc2ccc(OC)cc12`, the result in assay [1] and in [7] was inactive. The Potency result in [15], in assay [3], in assay [16], in assay [4], in assay [17] and in [11] was “inactive” in each case. Further, in [12], the Potency entry is “inactive”.

As for `Nc1nc(Nc2ccccc2)nc2c1ncn2[C@@H]1O[C@H](CO)[C@@H](O)[C@H]1O`, the outcome in assay [1] and in [7] was inactive. The Potency entry in assay [15], in assay [3], in assay [16], in assay [6], in assay [10] and in assay [11] was “inactive” each time. Moreover, the Potency result in assay [12], in assay [13] and in assay [14] was “inactive” throughout. In addition, the Potency in assay [17] was 5.8 µM (active). Besides, the viability change in [6] is -0.505%.

For the compound `CNc1ncnc2c1ncn2[C@@H]1O[C@H](CO)[C@@H](O)[C@H]1O`, the compound was classed as inactive in [1] and in assay [7]. Also, the Potency entry in [15], in assay [3], in [16], in assay [17], in assay [6] and in assay [11] was “inactive” in each case. Also, the Potency result in [12], in [13] and in [14] was “inactive” throughout. Further, in assay [6], the viability change is -0.614%.

Turning to `C=C[C@@H]1CN2CC[C@@H]1C[C@H]2[C@H](O)c1ccnc2ccc(OC)cc12`, the result in [1] and in assay [7] was inactive. Moreover, the Potency result in assay [15], in assay [3], in assay [16], in assay [4], in assay [6] and in assay [9] was “inactive” throughout. In addition, the Potency result in [11] and in [12] was “inactive” each time. The viability change in [6] is -4.66%.

In the case of `CNCC[C@H](Oc1ccc(C(F)(F)F)cc1)c1ccccc1`, the outcome in [1], in [2] and in assay [7] was inactive. For the same compound, the Potency result in assay [3], in [4], in assay [6], in [8], in assay [9] and in [10] was “inactive” each time. Besides, the Potency entry in assay [11], in assay [12] and in [13] was “inactive” throughout. For the same compound, the activation in assay [5] is 14.1% (inactive). The viability change in assay [6] stood at 1.58%.

As to `CNC(=O)[C@H]1O[C@@H](n2cnc3c(NCc4cccc(I)c4)ncnc32)[C@H](O)[C@@H]1O`, the compound was classed as inactive in assay [1] and in assay [7]. Further, the Potency entry in [15], in [3], in assay [16], in [10], in assay [11] and in assay [12] was “inactive” throughout. Moreover, the Potency result in assay [13] and in assay [14] was “inactive” each time.

The values above are taken from PubChem BioAssay (NCATS).
